Source: PubChem (several laboratories)
A selection: hits, their analogues and other compounds. The true share with any hit is near 2.6%.
CRFR2-BP antag: CRF-BP/CRF-R2 complex antagonism; HEK293 CRF-R2/CRF-BP, CRF-induced calcium fluorescence; inhibition, % at 11.8 µM; actives 0.59% (n = 350,000);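 active = inhibition of the ligand-induced calcium signal above about 50% at the single tested concentration, limit read from the data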
TPT1 inh: C. albicans TPT1 enzyme inhibition; recombinant caTPT1, FP RNA substrate dephosphorylation; inhibition, % at 5 µM; actives 0.81% (n = 300,000); AID 1962;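 active = inhibition above the mean of all tested compounds plus 3 SD, set per screening campaign, cut at about 24% in these data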;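 note: plate controls were DMSO alone for no effect and ferristatin control at 100 nM for full effect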
IDE cell inh: cellular human IDE inhibition; HEK cells, FAbetaB cleavage, fluorescence polarization; actives 0.41% (n = 320,000); AID 434962; inhibition, % at 5.59 µM;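 active = percent inhibition above the average of all tested compounds plus 3 SD, set per screening campaign, cut at about 16% in these data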;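 note: IDE supplied by intact live HEK cells; FP after avidin binding of uncleaved biotin substrate so inhibition keeps polarization high; 0% = DMSO wells and 100% = 60 µM reference IDE inhibitor Ii1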
IDE act: activators of human insulin-degrading enzyme in cells; P14735; activation, % at 5.96 µM; actives 0.073% (n = 340,000); HEK cells, FAbeta-B cleavage, fluorescence polarization; 0% vehicle, 100% cell-free pure enzyme wells; AID 493087;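 active = activation above the mean of all tested compounds plus 3 SD, set per screening campaign, cut at about 17% in these data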
Myeloid diff MLP: myeloid differentiation induction; calls only at 10 µM; actives 1% (n = 360,000); ER-HoxA9 myeloid progenitors, lysozyme-GFP differentiation, flow cytometry;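 active = normalized GFP-positive differentiation at or above the plate's own cutoff, the solvent-only control mean plus 3 SD; inconclusive = no clear call, values can overlap the other calls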;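 note: cells exposed to compound for four days before flow analysis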
CRFBP-R2 agonist: CRF-BP/CRF-R2 complex agonism. AID 588473. activation, % at 13.2 µM. actives 0.46% (n = 350,000). HEK293 CRF-R2/CRF-BP, calcium dye fluorescence (FLIPR); percent of saturating CRF peptide response;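 active = activation of at least 50%, plus an integration ratio under a set limit after plate pattern correction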;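 note: plate controls were neutral control wells without compound for no effect and CRF at EC100 for full effect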
TPT1 inh confirm: TPT1 (C. albicans) inhibition, confirmation | shares compounds with TPT1 inh | AID 2149 | actives 74% (n = 2,400) | recombinant caTPT1, fluorescence polarization, RNase T1 coupled | inhibition, % at 5 µM;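 active = inhibition above the primary screen limit, the mean inhibition of all tested compounds plus 3 SD, cut at about 25% in these data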
RNase T1 inh: counter-screen for TPT1 inhibitors: inhibitors of Aspergillus oryzae RNase T1; shares compounds with TPT1 inh; RNase T1 cleavage, fluorescence polarization, 1536-well; inhibition, % at 5 µM; actives 83% (n = 2,400);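 active = inhibition above the solvent-only control well mean plus 3 SD, limit set per screening run, cut at about 23% in these data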;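 note: plate controls were DMSO wells with enzyme for no effect and wells without RNase T1 for full effect; inhibitors block cleavage so intact labeled substrate keeps polarization high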
Target sequence (P00651 whole entry, looked up): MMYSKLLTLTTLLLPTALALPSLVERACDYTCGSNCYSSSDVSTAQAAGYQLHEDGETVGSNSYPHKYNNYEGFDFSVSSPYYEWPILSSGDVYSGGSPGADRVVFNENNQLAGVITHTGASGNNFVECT
* = called active by the depositor; i = inactive; ? = inconclusive; . = no result given; + = active, no number.

SMILES | CRFR2-BP antag | TPT1 inh | IDE cell inh | IDE act | Myeloid diff MLP | CRFBP-R2 agonist | TPT1 inh confirm | RNase T1 inh
Oc1cccc(Nc2c3ccccc3nc3ccccc23)c1 | 20.3 | 53.5* | -4.9 | 0.4 | . | -0.1 | 4.0 | 11.2
CCOC(=O)c1c(NC(=S)Nc2cccc(C)c2)sc2c1CC(C)(C)SC2 | 1.0 | 31.3* | -5.5 | -4.4 | i | 1.7 | 26.5* | 32.3*
O=C(c1ccco1)N1CCN(C(=O)c2cccc3c2C(=O)N(C2CCCCC2)C3)CC1 | 6.2 | 26.7* | 5.1 | 1.9 | i | -2.3 | 20.4 | 25.8*
COc1cc(/C=C2\CC/C(=C\c3ccc(OCCO)c(OC)c3)C2=O)ccc1OCCO | -483.2 | 107.0* | 10.1 | -6.6 | i | 447.7 | 114.1* | 113.5*
COc1ccc2nc(Nc3nc(C)c(CCC(C)C)c(=O)[nH]3)nc(C)c2c1 | 37.6 | 24.5* | 7.3 | 4.1 | i | -1.2 | 2.5 | 7.3
COc1ccccc1N1C(=O)S/C(=C\c2cc(C)n(C)c2C)C1=O | 10.7 | 2.9 | -0.6 | -0.1 | i | -0.4 | . | .
COc1ccc(NC(=O)Nc2ccc3c(c2)CCC3)cc1 | 3.5 | 2.2 | 1.7 | -5.2 | i | 1.1 | . | .
CC(=O)Nc1cccc(NC(=O)c2sc3ncn(CC(=O)N4CCCCC4)c(=O)c3c2C)c1 | -11.0 | . | . | 1.1 | i | 0.9 | . | .
CCOC(=O)c1c(NC(=S)Nc2ccccc2)sc2c1CCN(CC)C2 | -25.9 | 99.2* | 1.2 | -5.6 | i | 8.6 | 86.3* | 94.9*
O=c1cc(O)c2sc3nc(-c4cccnc4)cc(C(F)(F)F)c3c2[nH]1 | -32.3 | 31.7* | 6.5 | 1.4 | i | 19.0 | 27.6* | 39.5*
O=C(CNC(=O)/C=C/c1ccco1)N=Nc1c(O)[nH]c2ccccc12 | -8.0 | -1.3 | -3.9 | -5.3 | i | -1.4 | . | .
COc1cc(/C=N/Nc2snc(SC)c2C#N)ccc1O | 15.7 | 0.6 | 3.5 | 3.5 | i | 2.9 | . | .
CN1CCN(c2nc3ccccn3c(=O)c2C=C(C#N)C#N)CC1 | -13.2 | -1.1 | 4.7 | 0.8 | i | 3.0 | . | .
COc1ccc(-c2nn(-c3ccccc3)cc2/C=C2/SC(=S)N(Cc3ccco3)C2=O)c(C)c1 | -5.1 | -1.5 | -5.3 | 5.8 | i | 4.5 | . | .
COCCNC(=O)NC(=O)COC(=O)c1cc([N+](=O)[O-])ccc1Sc1nc(C)cs1 | 6.6 | 4.5 | 3.6 | 1.0 | i | -2.3 | . | .
CN(C)S(=O)(=O)c1cccc(COc2ncnc3c(Cl)cc(Cl)cc23)c1 | -6.7 | -3.4 | 7.3 | 4.4 | i | 1.1 | . | .
C=CCNc1nc(N)c([N+](=O)[O-])c(Nc2cccc(Cl)c2)n1 | -23.7 | 36.3* | 3.2 | 2.5 | i | 0.5 | 2.8 | 5.2
O=C(NC1CCCc2ccccc21)c1ccccc1 (stereo not given) | 9.3 | -1.2 | 3.4 | 3.2 | i | -1.5 | . | .
COc1ccc2[nH]cc(CCNC(=O)CCC3CCCCC3)c2c1 | 7.2 | 2.4 | 0.5 | 1.0 | i | 0.5 | . | .
C=CCN1C(=O)N/C(=C/c2ccc(N3CCOCC3)o2)C1=O | . | 28.9* | 7.0 | . | . | . | 104.6* | 112.5*
Cc1cccc(C(=O)OCC(=O)Nc2ccc3c(c2)OCCO3)c1O | 3.5 | . | 4.6 | 3.8 | i | 0.9 | . | .
O=C(O)C(=O)/C(=C\c1cccc2ccccc12)c1ccc2ccccc2n1 | -138.3 | 49.0* | 4.8 | 3.0 | i | 96.2* | 89.1* | 102.3*
CCCS(=O)(=O)NC(=O)C1(C)CCCN(C(=O)c2ccccc2OC(F)(F)F)C1 (stereo not given) | . | . | . | . | i | . | . | .
O=C1NC(=S)SC1=Cc1ccccc1C(=O)O | . | . | . | . | i | . | . | .
COc1cc(/C=C(\C#N)C(=O)c2ccc(O)c(O)c2)cc(I)c1O | -214.8 | 129.2* | 3.1 | -20.9 | + | 187.8* | 180.3* | 160.9*
SMILES | CRFR2-BP antag | TPT1 inh | IDE cell inh | IDE act | Myeloid diff MLP | CRFBP-R2 agonist | TPT1 inh confirm | RNase T1 inh
N=c1oc2cc(O)ccc2cc1C(=O)Nc1ccccn1 | . | 29.0* | 0.2 | . | . | . | -19.0 | -5.9
Cn1cccc1/C=C1\SC(=S)N(NC(=O)c2ccccc2O)C1=O | 18.6 | 78.6* | -1.4 | -10.5 | i | 0.4 | 86.7* | 101.1*
Cc1cc([N+](=O)[O-])ccc1-c1ccc(/C=N/NC(=O)Cc2ccccc2)o1 | -23.9 | 24.2* | 1.7 | -0.3 | i | 6.7 | 24.4* | 37.0*
COc1cc(C=C2C(=O)c3ccccc3C2=O)ccc1O | 25.7 | 3.6 | -0.4 | 1.7 | i | -0.9 | . | .
O=C1N/C(=C/c2ccc(N3CCCC3)cc2)C(=O)N1c1ccccc1 | -25.4 | 34.5* | 11.8 | -7.0 | i | 20.8 | 49.5* | 62.6*
CCCN(CCC)CC(O)Cn1cc(/C=C/C(=O)c2cccs2)c2ccccc21 (stereo not given) | -49.4 | 61.4* | 6.9 | -3.2 | + | 33.5 | 63.6* | 71.9*
CN1CCc2c(sc(N)c2C(N)=O)C1 | 15.6 | -14.9 | 5.2 | 1.3 | i | 28.8 | . | .
COc1ccc(C2=C/C(=C\c3cccc(OC(C)=O)c3)C(=O)O2)cc1 | -17.6 | 35.5* | 1.1 | 6.6 | i | 30.7 | 54.9* | 67.6*
CN=C1S/C(=C\c2ccc(N3CCCC3)c(F)c2)C(=O)N1C | -4.5 | 29.7* | -1.6 | 1.6 | i | 16.5 | 52.4* | 65.9*
COc1ccc(C(=O)/C=C/c2cn(CC(O)CN3CCN(C)CC3)c3ccccc23)cc1OC (stereo not given) | -8.2 | 50.1* | 1.3 | -6.6 | i | 22.4 | 60.9* | 71.7*
COc1ccc2c(c1)cc(C(=O)N[C@H](C(=O)N1CCC(C(=O)O)CC1)C(C)C)n2C | 13.6 | -3.5 | 0.6 | 0.4 | i | -2.6 | . | .
Cc1ccc2nc(Cl)c(C3CC(c4ccco4)=NN3C(=O)CCCC(=O)O)cc2c1 (stereo not given) | -1.4 | -1.7 | 7.8 | 0.8 | i | 2.0 | . | .
Cn1cccc1/C=C1\SC(=S)N(NC(=O)c2ccc(F)cc2)C1=O | -6.9 | 96.8* | 12.8 | 3.0 | i | 5.0 | 111.0* | 118.2*
NC(=O)c1cccc(C(N)=O)n1 | 2.0 | -4.1 | 3.2 | -2.6 | i | 2.5 | . | .
O=C1c2cccc3cc([N+](=O)[O-])cc(c23)C(=O)N1CCN1CCCC1 | 9.1 | . | . | 3.0 | ? | 7.5 | . | .
Cc1cc(C)c(NC(=O)CNC(=O)CN(C)Cc2ccc(Br)s2)c(C)c1 | -4.3 | . | 0.8 | 1.4 | i | -1.0 | . | .
CSc1nsc(/C=C/Nc2ccc(C)c(C)c2)c1C#N | -17.6 | 34.2* | 0.2 | -7.7 | i | 2.2 | 66.3* | 85.0*
O=C(Nc1sc2c(c1C(=O)NCC(O)CO)CCCC2)c1ccccc1 (stereo not given) | 6.0 | 3.6 | -3.1 | 5.5 | i | -2.9 | . | .
COC(=O)c1ccc(CSc2nc3c(c(=O)[nH]2)CCC3)cc1 | . | . | . | . | i | . | . | .
